In all, about 340,000 compounds went through this assay and about 12,000 (3.5%) were called active. Entries that show only a call come without a potency. Roughly 18% stayed inconclusive and do not appear here. The call rests on the fitted dose curve; in most records, active means well fitted inhibition curve with a large enough effect; inconclusive means small, poorly fitted or top-dose-only effect, or another doubt; inactive means no such curve, though single readings can be large or run the other way. Only a selection was taken, and actives are over-represented in it overall.
Experiment: qHTS Assay for Inhibitors of Hepatitis C Virus (HCV)
Settings: Huh7.5.1 HCVcc-Cre infection, luciferase reporter, 44 h; series mostly up to 41.8 µM
Summary of the method: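 Compounds are dispensed onto cells plated 4 h earlier at 1,000 per well, with HCVcc-Cre virus (about 0.5 moi) added next. Following 44 h of culture, luminescent signal is measured for 15 sec after 15 min with substrate at room temperature.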
Potency means the concentration at half of the fitted maximal effect.

Structure (SMILES) | Potency
COc1ccccc1C(=O)NCCC(=O)NCC(c1ccco1)N1CCCCC1 (centres undefined) | inactive
COc1cccc(NC(=O)CS(=O)(=O)c2cn(CC(=O)N3CCOCC3)c3ccccc23)c1 | inactive
CCN(CC)CCCNC(=O)c1cn(C)c2ccc(S(=O)(=O)N(C)C3CCCCC3)cc2c1=O | inactive
Cc1ccccc1CSCCNC(=O)c1ccc(N(C)S(=O)(=O)c2ccccc2)cc1 | 10 µM (active)
CN(C)c1ccc(/C=N/Nc2cc(N3CCOCC3)nc(N3CCOCC3)n2)cc1 | 3.98 µM (active)
Cc1ccc(S(=O)(=O)N(C)c2ccc(OCC(=O)OCc3ccc(C#N)cc3)cc2)cc1 | inactive
CC(C)(C)N(CC#CCC(O)(c1ccccc1)C1CCCC1)CCO (centres undefined) | inactive
CC(C)NC(=O)Nc1cccc2c1O[C@@H](CN(C)S(=O)(=O)c1ccc(F)cc1)[C@@H](C)CN([C@H](C)CO)C2=O | inactive
COc1ccc(C(=O)OCC(=O)N2CC(=O)Nc3ccccc32)cc1Br | inactive
COc1ccc(C(=O)COC(=O)CN2C(=O)C3CC=CCC3C2=O)c(OC)c1 (centres undefined) | inactive
CCC(=O)N1CCc2cc(Br)c(S(=O)(=O)NCCN3CCCCC3CC)cc21 (centres undefined) | inactive
CCCCn1c(N)c(N(CCC(C)C)C(=O)CC2OC(=O)c3ccccc32)c(=O)[nH]c1=O (centres undefined) | inactive
Cc1cccc(OCC(O)Cn2c(=N)n(CCN3CCOCC3)c3ccccc32)c1 (centres undefined) | inactive
Nc1ncnc2c1cnn2C1CC(O)C(CO)O1 (centres undefined) | inactive
Cc1c(Cl)cnc(NC(=O)COC(=O)C2CCCC2)c1Cl | inactive
O=C(c1ccccc1)c1ccc(C(=O)N2CCN(c3ccccc3)CC2)cc1 | inactive
O=C(C[C@H]1C[C@H](C(=O)N2CCOCC2)[C@@]2(CCC3CCCC3)c3[nH]c4ccc(Cl)cc4c3CCN2C1=O)NCc1ccco1 | inactive
COCCCNC(=O)CSc1nc2ccc(N3CCOCC3)cc2c(=O)n1CCc1ccccc1 | inactive
CCCn1nnc2sc3c(c2c1=O)CCC(C)C3 (centres undefined) | inactive
CCCCCCSc1ccc([C@@H]2[C@@H]3C(=O)N(CC)C(=O)[C@@H]3[C@]3(C(=O)OC)CCCCN23)cc1OC | inactive
O=C(c1cc(COc2ccc(F)c(F)c2)on1)N1CCOCC1 | inactive
COc1ccc(S(=O)(=O)NCCOc2ccccc2)cc1F | inactive
CCSc1nsc(NC(=O)Nc2cccc(C(C)=O)c2)n1 | 11.2 µM (active)
COc1ccc(S(=O)(=O)N2CCCCCC2)cc1C(=O)N(C)Cc1cccc(OC)c1OC | inactive
O=C1OC[C@@H]2CCCN2C(=O)[C@H](CC(=O)N(CCO)Cc2ccccc2)C/C=C\CC[C@@H]1Cc1ccc(F)cc1 | inactive

Structure (SMILES) | Potency
COc1cccc(CNC(=O)CN2C(=O)NC(Cc3ccccc3)(c3ccccc3)C2=O)c1 (centres undefined) | inactive
CSc1ncnc2sc(C)c(C)c12 | inactive
COc1ccc(-c2cc(C(F)(F)F)nc(SCCC(=O)NCc3ccco3)n2)cc1 | inactive
Clc1ccc(CSc2nnc(/C=C/c3ccccc3)o2)c(Cl)c1 | inactive
Cc1ccc(-c2cc(=O)[nH]c(NCc3ccccc3)n2)cc1 | inactive
OC(CN=c1sc2ccccc2n1CC(O)COc1ccccc1)COc1ccccc1 (centres undefined) | 11.2 µM (active)
O=C(NCc1cccnc1)c1cc(S(=O)(=O)N2CCOCC2)c(Cl)cc1Cl | inactive
CCOc1ccc(Br)cc1CSC(=N)N | 11.2 µM (active)
CC1(C)CC[C@@]2(C(=O)O)C(C1)C1=CCC3[C@@]4(C)CC[C@H](O)C(C)(C)C4CC[C@@]3(C)[C@]1(C)C[C@H]2O (some centres undefined) | inactive
S=c1ccc2ccccc2[nH]1 | inactive
CN(CC(=O)Nc1ccc(F)cc1)CC(=O)N1CCCCC1 | inactive
COc1ccc(/C=C/C2=CC(C)(C)NC(=S)N2)c(OC)c1 | 14.1 µM (active)
COc1ccc2nc(Nc3nc(-c4ccncc4)cs3)sc2c1 | inactive
O=C(CCc1ccc(S(=O)(=O)N2CCOCC2)cc1)OCC(=O)c1ccc(Br)cc1 | inactive
CNC(=O)NC(=O)C(C)N1CCN(C/C=C/c2ccccc2)CC1 (centres undefined) | inactive
CCCCn1c(SCC(=O)NCC2CCCO2)nc2ccc(N3CCOCC3)cc2c1=O (centres undefined) | inactive
CCOC(=O)c1sc(=NC(=O)c2ccc(Br)cc2)n(C)c1C | inactive
O=C(NCCCN1CCOCC1)c1cn(-c2ccccc2)nc1-c1ccc(F)cc1 | inactive
CCOc1ccc(C(=O)CCC(=O)Nc2ccncc2)cc1 | inactive
O=C(Nc1ccncc1)c1cc2ccccc2o1 | inactive
COc1ccc(OC)c(S(=O)(=O)Nc2ccccc2F)c1 | inactive
Clc1ccc(Nc2ncnc3c2nnn3Cc2ccccc2)cc1 | inactive
N=C1C(c2nc3ccccc3[nH]2)=C(O)CN1NC(=O)c1c[nH]c2ccccc12 | inactive
C#CCOCCOCCOCCNc1nc(N2CCN(C(=O)[C@H](CCCCN)n3cc(CCC(=O)O)nn3)CC2)nc(N2CCN(C(=O)[C@H](CCCCN)n3cc(CC(C)O)nn3)CC2)n1 (some centres undefined) | inactive
COc1ccc(C(=O)N2CCN(c3ncccn3)CC2)cc1S(=O)(=O)N1CCOCC1 | inactive

Structure (SMILES) | Potency
CCCCn1c(=S)[nH]c2ccccc2c1=O | inactive
CC(=NNC(=O)c1ccc2nc[nH]c2c1)c1ccc(Br)cc1 | inactive
O=C(NCC1CCCO1)c1cc2c([nH]c3ccccc32)c(-c2ccc(F)cc2)n1 (centres undefined) | 1.58 µM (active)
CC(=O)Nc1ccc(NC(=O)CSc2ncnc3c2cnn3Cc2ccccc2)cc1 | inactive
COC(=O)c1c(NC(=O)CSc2nncs2)sc2c1CCCCC2 | 7.08 µM (active)
CCN(C(=O)COC(=O)CCOc1cccc(C)c1)c1c(N)n(Cc2ccccc2)c(=O)[nH]c1=O | inactive
Cc1ccc(S(=O)(=O)N2CCN(C)CC2)cc1 | inactive
COc1ccc(NC(=O)c2cccc(Cl)c2)c[n+]1[O-] | 3.16 µM (active)
O=C(CCC(=O)c1cccs1)Nc1nc2ccccc2s1 | inactive
CCOC(=O)CCCCCC(=O)Nc1ccc2c(c1)CC(=O)N([C@@H](C)CO)C[C@H](C)[C@@H](CN(C)Cc1ccccc1)O2 | inactive
COc1cccc(CN(C)CC(=O)Nc2ccccc2C(=O)Nc2ccccc2)c1 | inactive
Cc1ccc(NC(=O)Cn2c(C)csc2=O)cc1 | inactive
Cc1ccc(C(=O)NCCN2CCOCC2)cc1C | inactive
Cn1nccc1C(=O)NC1CCCc2c1cnn2-c1ccccc1F (centres undefined) | 0.891 µM (active)
CCn1ccnc1CN(C)C(=O)c1cc(COc2ccc(-n3cncn3)cc2)on1 | inactive
Cc1ccc(S(=O)(=O)N2CCN(Cc3cccc(C)c3O)CC2)cc1 | inactive
COc1ccc(/C=C/C(=O)OCC(=O)N2CCN(S(=O)(=O)c3ccc(C)cc3C)CC2)cc1OC | inactive
O=C(Nc1cccc(C(F)(F)F)c1)c1ccc(N2CCNCC2)c([N+](=O)[O-])c1 | 12.6 µM (active)
CN(C(=O)CSc1nnc(-c2ccc(C(C)(C)C)cc2)n1C)C1CCS(=O)(=O)C1 (centres undefined) | inactive
Cc1ccc(S(=O)(=O)NC2CCCCCC2)cc1 | inactive
O=C(/C=C/c1ccc([N+](=O)[O-])o1)NNC(=O)c1ccc(F)cc1 | 14.1 µM (active)
CCN(CC(=O)Nc1cc(Cl)ccc1C)C(=O)CSCc1ccccc1 | inactive
CCC(C)n1c(-c2cc(OC)c(OC)c(OC)c2)nc2nc3ccccc3nc21 (centres undefined) | 15.8 µM (active)
Cc1n[nH]c(=O)c2c(NC(=O)CSc3cc(Cl)ccc3Cl)oc(C)c12 | inactive
CCCSc1nc2sc3c(c2c(=O)n1-c1ccc(OC)cc1)CCN(C)C3 | 11.2 µM (active)

Structure (SMILES) | Potency
CC(OC(=O)c1c(F)cccc1F)C(=O)NCCC1=CCCCC1 (centres undefined) | inactive
CN(CC(=O)Nc1ccc(F)c(F)c1F)C(=O)Cn1cnc2c1c(=O)n(C)c(=O)n2C | inactive
CCc1noc(C)c1C(=O)N1CCCC(N2CCN(c3ccc(F)cc3)CC2)C1 (centres undefined) | inactive
N#Cc1c(/N=C/N2CCCC2)oc(-c2ccccc2)c1-c1ccccc1 | 14.1 µM (active)
O=C1CCC/C=C/C[C@@H](CC(=O)N(CCO)Cc2ccccc2)C(=O)NC[C@H](c2ccccc2)O1 | inactive
CC(=O)c1cccc(NC(=O)c2cc(C)nn2-c2ccccc2)c1 | inactive
Cc1oc2c(F)c(F)c(F)c(F)c2c1S(=O)(=O)Nc1cccc(C(F)(F)F)c1 | 4.47 µM (active)
Cc1ccc(S(=O)(=O)CCC(=O)OCC(=O)NCCc2ccc(S(N)(=O)=O)cc2)cc1 | inactive
COc1ccc(NC(=O)N(C)C[C@H]2Oc3ccc(NC(=O)C4CC4)cc3C(=O)N([C@H](C)CO)C[C@@H]2C)cc1 | inactive
CCN([C@H](CO)C(C)C)S(=O)(=O)c1ccccc1Br | inactive
CCCn1c(C)cc(/C=C(\C#N)C(=O)OCC(=O)N(C)c2c(N)n(Cc3ccccc3)c(=O)[nH]c2=O)c1C | inactive
CC(OC(=O)c1cc2ccccc2[nH]1)C(=O)N(C)c1ccccc1 (centres undefined) | inactive
O=C(Nc1ccc(N2C(=O)c3cccc4cccc(c34)C2=O)cc1)c1ccc(N2CCCCC2)c([N+](=O)[O-])c1 | inactive
CN(C)C(=O)N=NC(=O)N(C)C | inactive
Cc1ccc(C(=O)O)c(NC=O)c1OCc1ccccc1 | inactive
CNC(=O)C1CC(=O)N(c2ccc(OCC(=O)Nc3ccccc3C)cc2)C1 (centres undefined) | inactive
CCN(CC)c1ccc(C(=O)N/N=C/c2ccc(N3CCOCC3)cc2)cc1 | inactive
Cc1ccc(NC(=O)C2CC(=O)N(c3ccc4c(c3)OCCO4)C2)cc1S(=O)(=O)N1CCCCCC1 (centres undefined) | 10 µM (active)
Cc1cccc(-c2oc3ccc(-c4ccc5c(c4)OCO5)cc3c2C#Cc2cncn2C)c1 | inactive
COc1ccccc1N1CCN(CC(=O)Nc2ccnn2C2CCCC2)CC1 | inactive
O=C1C=CN2CCCC2CC1 (centres undefined) | inactive
N[C@@H](Cc1ccccc1)C(=O)N1CCOCC1 | inactive
Cc1ccc(S(=O)(=O)N2[C@@H](c3cccc4ccccc34)C(C(=O)O)=C[C@H]2C(C)(C)C)cc1 | inactive
CC(C)(Oc1ccc(Cl)cc1)C(=O)OCC(=O)NCCc1ccc(S(N)(=O)=O)cc1 | inactive
